In PubChem BioAssay AID588742 (Southern Research Specialized Biocontainment Screening …, 2011):
Hit rate of the full screen: of about 1,800 compounds, about 410 (23%) were called active. How the calls were made is not given here. Only a sample is shown. Measured potencies and affinities stand elsewhere.

Experiment: Vero cell cytotoxicity, cytotoxicity control for flavivirus capping enzyme inhibitors (AID 588742)
Settings: Vero cells viability, cytotoxicity counter-screen; series mostly up to 40 µM

Row | SMILES | outcome
1 | CC(=O)N1CCn2c3c(c(=O)c4cc(C)ccc42)CCC31 (stereo not given) | inactive
2 | O=C(O)c1ccc(Cl)c(S(=O)(=O)Nc2ccc(S(=O)(=O)Nc3cccc(Cl)c3)cc2)c1 | inactive
3 | Cc1ccc(SCc2[nH]nc3c2C(c2ccc(C)o2)C(C#N)=C(N)O3)cc1 (stereo not given) | inactive
4 | Cc1ccc(C2C(C#N)=C(N)OC3=C2C(=O)CC(C)(C)C3)s1 (stereo not given) | inactive
5 | CCS(=O)(=O)c1nc(S(=O)(=O)c2ccc(C)cc2)c(N2CCCC2)s1 | inactive
6 | O=C(O)CC/C(=C\c1ccc(N2CCCC2)c([N+](=O)[O-])c1)c1nc2ccccc2s1 | inactive
7 | C=CCNc1cc(N2CCCC2)ccc1[N+](=O)[O-] | inactive
8 | COc1ccc(/C=C2/SC(=S)N(CC(=O)O)C2=O)cc1OCc1ccc(Cl)cc1 | inactive
9 | O=C(O)CSc1cc(C(=O)c2ccccc2O)cn2c(=O)c3c4c(sc3nc12)CCCC4 | inactive
10 | COc1ccc(O)c(C(=O)c2cc(SCC(=O)O)c3nc4sc5c(c4c(=O)n3c2)CCCC5)c1 | inactive
11 | O=C(CNc1ccc2ccccc2c1)N/N=C/c1ccncc1 | inactive
12 | CN(C)c1cccc(C(=O)OC(C(=O)Nc2ccc([N+](=O)[O-])cc2Br)c2ccccc2)c1 (stereo not given) | inactive
13 | CC1=NN(C(=S)Nc2ccccc2)C(c2ccccc2)C1 (stereo not given) | inactive
14 | Cc1cccc(C2C3=C(Nc4[nH]n(-c5ccccc5)c(=O)c42)c2ccccc2C3=O)c1 (stereo not given) | inactive
15 | COc1cc(N2CCCC2)c(OC)cc1C=O | inactive
16 | COc1ccc(S(=O)(=O)CC(=O)c2cc3cccc(C)c3oc2=O)cc1 | inactive
17 | N#Cc1c(SC(C(=O)O)c2ccccc2)nc2c(c1-c1cccs1)CCCC2 (stereo not given) | inactive
18 | CC1=NN(c2nc(-c3ccccc3)cs2)C(=O)C1 | inactive
19 | COc1cc(/C=C(\C#N)C(=O)Nc2ccccc2C(=O)O)cc(Cl)c1OC | inactive
20 | COc1ccc2nc3cccc(OC)c3nc2c1 | inactive
21 | COc1ccc2nc3ccccc3nc2c1N | inactive
22 | COc1cc(N=c2ssnc2Cl)c(OC)cc1Cl | inactive
23 | O=C(O)/C(CC(=O)c1ccc(Cl)cc1)=N/Nc1ccc([N+](=O)[O-])cc1[N+](=O)[O-] | inactive
24 | O=C(c1ccc(NC(=O)C(c2ccccc2)c2ccccc2)cc1)c1ccc(C(=O)O)c(C(=O)O)c1 | inactive
25 | COc1ccccc1/C=C1/C(=O)N(c2ccccc2)N=C1C | inactive

Row | SMILES | outcome
26 | CC1=NN(c2ccccc2)C(=O)/C1=C/c1cccs1 | inactive
27 | CC(=O)CSc1nsc(SCC(C)=O)c1C#N | inactive
28 | C=CCOc1ccccc1OCC(O)CNC(C)C (stereo not given) | inactive
29 | O=C(CN1C(=O)/C(=C2/SC(=S)N(CCS(=O)(=O)O)C2=O)c2ccccc21)Nc1cccc(C(F)(F)F)c1 | inactive
30 | Cc1oc2cc([N+](=O)[O-])c(O)c([N+](=O)[O-])c2c1C(=O)c1ccc(Br)cc1 | inactive
31 | O=[N+]([O-])c1cc(-c2ccccc2)cc([N+](=O)[O-])c1O | inactive
32 | CC(CNC(=O)CN1C(=O)COc2ccc(S(=O)(=O)N3CCCCC3)cc21)c1ccccc1 (stereo not given) | inactive
33 | COc1ccc(-c2ccc(CCC(=O)O)o2)cc1 | inactive
34 | COC(=O)CCC(=O)OC1(C)C(=O)C2=CN(C3CCCC3)C(c3ccc(OC)cc3)=CC2=C(Br)C1=O (stereo not given) | inactive
35 | Cc1ccc(C(=O)/C=C/C(=O)O)cc1 | inactive
36 | O=C(O)/C=C/C(=O)c1ccc(O)cc1 | inactive
37 | O=C(O)c1[nH]c2ccccc2c1C(c1cc(Br)ccc1O)c1c(C(=O)O)[nH]c2ccccc12 | inactive
38 | Cc1ccc(NCc2cccnc2)c(Br)c1 | inactive
39 | O=C(CC(Nc1cccc(Cl)c1Cl)C(=O)O)c1ccccc1 (stereo not given) | inactive
40 | COc1ccc(C(C2C(=O)CC(C)(C)CC2=O)C2C(=O)CC(C)(C)CC2=O)cc1 | inactive
41 | CCOC(=O)c1c(C)oc2c1c(CN1CCN(C(=O)OCC)CC1)c(O)c1ccccc12 | inactive
42 | O=C(O)CN1C(=O)C=CC1=O | inactive
43 | CCOC(=O)c1c(NC(=O)C2C3C=CC(C3)C2C(=O)O)sc2c1CCC(CC)C2 (stereo not given) | inactive
44 | Cc1ccc(/C=C2\SC(=S)N(C(Cc3ccccc3)C(=O)O)C2=O)cc1 (stereo not given) | inactive
45 | CCOC(=O)C1=C(C)NC2=C(C(=O)C(C(=O)OCC)C(c3ccco3)C2)C1c1ccccn1 (stereo not given) | inactive
46 | Cc1ccc(C(=O)N/N=C/c2ccc(-c3ccc(Br)cc3[N+](=O)[O-])o2)o1 | inactive
47 | C=CCOc1ccc(/C=C2\SC(=S)N(C(C(=O)O)c3ccccc3)C2=O)cc1 (stereo not given) | inactive
48 | Cc1ccc(Cn2c(=S)[nH]c3ccc(N4CCOCC4)cc3c2=O)o1 | inactive
49 | C=CCn1c(=S)[nH]c2scc(-c3ccco3)c2c1=O | inactive
50 | Cc1ccc(NC(=S)NNc2ccc([N+](=O)[O-])cc2S(=O)(=O)Nc2ccccc2C(=O)O)cc1C | inactive

Row | SMILES | outcome
51 | O=C(O)COc1ccccc1C=NNc1ccc([N+](=O)[O-])cc1S(=O)(=O)Nc1ccc(Cl)cc1 | inactive
52 | CC(C)COCC(O)CCC(=O)NNC(=S)Nc1ccccc1 (stereo not given) | inactive
53 | Cc1ccc2ccc(C#N)cc2c1O | inactive
54 | COc1ccccc1-c1cc(C(=O)Nc2sc3c(c2C#N)CCC(C)C3)c2ccccc2n1 (stereo not given) | inactive
55 | COc1cc(C(c2c(C(=O)O)[nH]c3ccccc23)c2c(C(=O)O)[nH]c3ccccc23)ccc1OCc1ccccc1 | inactive
56 | COc1cc(/C=C2\C(=N)N3N=C(N4CCOCC4)SC3=NC2=O)ccc1OC(=O)c1ccccc1 | inactive
57 | Cc1cccc(N2C(=O)C(Cl)=C(N3CCOCC3)C2=O)c1 | inactive
58 | COc1ccc(C2C=C(c3ccc(Br)cc3)Nc3nc(N4C(=O)CCC4=O)nn32)cc1 (stereo not given) | inactive
59 | Cc1ccc(S(=O)(=O)Nc2ccc3ccccc3c2[N+](=O)[O-])cc1 | inactive
60 | Cc1ccc(C)c(S(=O)(=O)Nc2ccc(O)c3ccccc23)c1 | inactive
61 | O=C(O)c1ccc(N/N=C/c2cn(Cc3ccccc3F)c3ccccc23)cc1 | inactive
62 | CC(/C=C1\SC(=S)N(NS(=O)(=O)c2ccc(C)cc2)C1=O)=C\c1ccccc1 | inactive
63 | Cc1nc2ccc(NC(=O)c3cc([N+](=O)[O-])cc([N+](=O)[O-])c3Cl)cc2s1 | inactive
64 | Cc1cc([N+](=O)[O-])c(C)cc1-c1ccc(/C=N/NC(=O)c2cccnc2)o1 | inactive
65 | CN(C)c1c([N+](=O)[O-])cc(N2C(=O)C=CC2=O)cc1[N+](=O)[O-] | inactive
66 | CCOc1ccc(/C=C2\SC(=S)N(NS(=O)(=O)c3ccccc3)C2=O)cc1OC | inactive
67 | O=C(CCN1C(=O)S/C(=C/c2ccccc2)C1=O)Nc1ccc(O)c(C(=O)O)c1 | inactive
68 | COc1ccc(OC)c(-n2c(-c3ccc(O)cc3O)n[nH]c2=S)c1 | inactive
69 | Cc1sc(NC(=O)C2CCCCC2C(=O)O)c(C(N)=O)c1-c1ccc(C(C)(C)C)cc1 (stereo not given) | inactive
70 | Cc1sc(NC(=O)C2CCCCC2C(=O)O)c(C(N)=O)c1-c1ccc(C(C)C)cc1 (stereo not given) | inactive
71 | COC(=O)c1sc(-c2ccc(C(C)(C)C)cc2)cc1NC(=O)c1ccccc1C(=O)O | inactive
72 | O=C(O)CN1C(=O)/C(=C\c2cc(Br)ccc2OCc2ccccc2Cl)SC1=S | inactive
73 | Oc1cc(CNCc2ccccc2)c(O)cc1CNCc1ccccc1 | inactive
74 | O=C(O)CN1C(=O)/C(=C\c2cccc(OCc3ccc(Cl)cc3)c2)SC1=S | inactive
75 | O=[N+]([O-])c1ccc(N/N=C2/CCCCC2c2ccccn2)c([N+](=O)[O-])c1 (stereo not given) | inactive

Row | SMILES | outcome
76 | CCCc1nc2nc(C)c(NS(=O)(=O)c3ccc(C4CCCCC4)cc3)c(=O)n2[nH]1 | inactive
77 | COc1ccc(Cl)cc1/C=C1/C(=O)ON=C1C | inactive
78 | COc1ccc(OC)c(N2C(=O)C(Cl)=C(N3CCOCC3)C2=O)c1 | inactive
79 | CN1c2ccccc2C(C)(C)C12C=Nc1c(ccc3ccccc13)O2 (stereo not given) | inactive
80 | O=C(COC(=O)c1ccc(NS(=O)(=O)c2cccs2)cc1O)NC1CCCCC1 | inactive
81 | O=C1CCCc2cc(S(=O)(=O)N3CCC(C(=O)NCc4ccccc4)CC3)ccc2N1 | inactive
82 | C=CCN1C=C2C(=O)C(C)(OC(=O)c3cnc4ccccc4n3)C(=O)C=C2C=C1/C=C/COC (stereo not given) | inactive
83 | COC/C=C/C1=CC2=CC(=O)C(C)(OC(=O)c3cnc4ccccc4n3)C(=O)C2=CN1C1CC1 (stereo not given) | inactive
84 | CCc1ccccc1N1C(=O)C(Cl)=C(N2CCOCC2)C1=O | inactive
85 | Cc1ccccc1N1C(=O)C(Cl)=C(N2CCOCC2)C1=O | inactive
86 | Cc1ccc(Nc2cc(C)c(O)c(C)c2)cc1 | inactive
87 | Cc1ccc(S(=O)(=O)Nc2nc3ccccc3nc2NCc2ccco2)cc1 | inactive
88 | CC(C)C[C@H]1CN=C(Nc2ccccc2)N1CC(C)C | inactive
89 | Cc1ccc(OCC(=O)c2ccc(Cl)s2)c([N+](=O)[O-])n1 | inactive
90 | CCOc1ccc2c(c1)C(C)=CC(C)(C)N2C(=O)Nc1ccccc1 | inactive
91 | O=c1[nH]c(/C=C/c2cccc([N+](=O)[O-])c2)c([N+](=O)[O-])c(=O)[nH]1 | inactive
92 | CN1C(=O)/C(=C/c2cccc([N+](=O)[O-])c2)C(=O)N1c1ccccc1 | inactive
93 | Cc1cc(C)cc(NC(=S)N(Cc2ccc(Cl)cc2)Cc2ccc(C(=O)O)cc2)c1 | inactive
94 | CSC1=C(C#N)C(=O)NC(c2ccccc2O)S1 (stereo not given) | inactive
95 | Cc1ccc(OCc2ccc(C(=O)Nc3nccs3)o2)cc1C | inactive
96 | CCn1c(C)[n+](CCCS(=O)(=O)[O-])c2cc(Cl)c(Cl)cc21 | inactive
97 | O=S(=O)(O)c1cccc2cccc(Nc3ccccc3)c12 | inactive
98 | COc1ccc(/C=C2/SC(=S)N(NS(=O)(=O)c3ccc(C)cc3)C2=O)cc1 | inactive
99 | CCC(COC)Oc1cc(NCc2ccccc2)c2ncn(C(C)C)c2c1 (stereo not given) | inactive
100 | CCCCC1=CC2=C(c3ccco3)C(=O)C(C)(OC(=O)c3ccc(OC)cc3)C(=O)C2=CN1CC1CC1 (stereo not given) | inactive
